# According to PMC7862700, “An all-to-all approach to the identification of sequence-specific readers for epigenetic DNA modifications on cytosine”:
# Columns and labels:
# Assay in all cases: DAPPL (digital affinity profiling via proximity ligation, sequencing); 10 mM Tris-HCl pH 7.5, 50 mM NaCl, 1 mM DTT, 4% glycerol, room temperature, 30 min; GST-TFs on glutathione beads, 16-mer random dsDNA library, 0.1% formaldehyde crosslink after washing; high values mean tight binding
# [1] = target: T1, FLI1 (Homo sapiens, UniProt Q01543 1-452); settings: protein: recombinant; tags: N-terminal GST; dsDNA, one strand shown
# T1 sequence: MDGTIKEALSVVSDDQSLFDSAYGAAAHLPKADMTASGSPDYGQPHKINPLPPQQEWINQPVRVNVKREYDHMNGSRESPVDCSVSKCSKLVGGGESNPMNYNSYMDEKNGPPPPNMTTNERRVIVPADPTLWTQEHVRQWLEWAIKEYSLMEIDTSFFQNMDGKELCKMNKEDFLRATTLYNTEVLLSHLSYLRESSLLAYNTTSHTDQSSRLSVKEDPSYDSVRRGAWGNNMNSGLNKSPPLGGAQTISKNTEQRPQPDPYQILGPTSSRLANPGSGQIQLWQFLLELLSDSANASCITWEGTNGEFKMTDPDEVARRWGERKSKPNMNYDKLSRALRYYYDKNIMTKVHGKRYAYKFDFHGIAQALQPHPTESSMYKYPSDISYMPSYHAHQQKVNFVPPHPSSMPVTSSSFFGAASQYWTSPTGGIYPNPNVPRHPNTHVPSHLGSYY
# Summary of the method: (§1)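 Human transcription factors carrying a GST fusion were produced in yeast, bound to glutathione beads, tagged with DNA barcodes and pooled together with a tag-only sample. Each pool was held with 200 nmole of a random double-stranded 16-mer DNA library in Tris/NaCl/DTT/glycerol buffer for 30 min at room temperature, then washed, crosslinked in 0.1% formaldehyde, proximity-ligated with BsaI/T4 ligase (1 h, 37 °C), PCR-amplified and sequenced on an Illumina NextSeq500. Binding signal is the read frequency of each hexamer for a given factor divided by its frequency in the tag-only sample.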
# [2] = target: T2, ELK1 (Homo sapiens, UniProt P19419 1-428); settings: protein: recombinant; tags: N-terminal GST; dsDNA, one strand shown
# T2 sequence: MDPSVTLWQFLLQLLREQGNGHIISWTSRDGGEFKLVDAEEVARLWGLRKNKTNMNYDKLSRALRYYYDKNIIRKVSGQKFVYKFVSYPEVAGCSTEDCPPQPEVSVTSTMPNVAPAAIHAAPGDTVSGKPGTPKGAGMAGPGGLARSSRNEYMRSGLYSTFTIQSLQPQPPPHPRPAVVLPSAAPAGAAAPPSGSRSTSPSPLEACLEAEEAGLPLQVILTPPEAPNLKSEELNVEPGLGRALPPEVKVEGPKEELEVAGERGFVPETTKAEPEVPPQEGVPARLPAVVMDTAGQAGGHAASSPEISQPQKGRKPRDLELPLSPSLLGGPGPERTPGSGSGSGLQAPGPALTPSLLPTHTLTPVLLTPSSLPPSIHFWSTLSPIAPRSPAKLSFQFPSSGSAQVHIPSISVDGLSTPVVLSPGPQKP
# Summary of the method: as §1
# [3] = target: T3, GABPA (Homo sapiens, UniProt Q06546 1-454); settings: protein: recombinant; tags: N-terminal GST; dsDNA, one strand shown
# T3 sequence: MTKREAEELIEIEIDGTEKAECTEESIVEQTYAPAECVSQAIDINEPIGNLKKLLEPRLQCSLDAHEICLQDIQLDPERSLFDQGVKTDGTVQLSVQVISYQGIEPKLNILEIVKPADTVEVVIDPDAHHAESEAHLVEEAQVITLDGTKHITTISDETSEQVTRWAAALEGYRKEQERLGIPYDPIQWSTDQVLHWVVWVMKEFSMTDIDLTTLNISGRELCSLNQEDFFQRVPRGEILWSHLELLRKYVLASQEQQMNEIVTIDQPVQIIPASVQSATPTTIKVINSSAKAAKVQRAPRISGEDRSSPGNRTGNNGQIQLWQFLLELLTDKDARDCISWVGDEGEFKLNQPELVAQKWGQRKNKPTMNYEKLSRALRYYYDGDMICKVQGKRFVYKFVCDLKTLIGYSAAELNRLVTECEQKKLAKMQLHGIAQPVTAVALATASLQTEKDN
# Summary of the method: as §1
# [4] = target: T4, ERG (Homo sapiens, UniProt P11308 1-479); settings: protein: recombinant; tags: N-terminal GST; dsDNA, one strand shown
# T4 sequence: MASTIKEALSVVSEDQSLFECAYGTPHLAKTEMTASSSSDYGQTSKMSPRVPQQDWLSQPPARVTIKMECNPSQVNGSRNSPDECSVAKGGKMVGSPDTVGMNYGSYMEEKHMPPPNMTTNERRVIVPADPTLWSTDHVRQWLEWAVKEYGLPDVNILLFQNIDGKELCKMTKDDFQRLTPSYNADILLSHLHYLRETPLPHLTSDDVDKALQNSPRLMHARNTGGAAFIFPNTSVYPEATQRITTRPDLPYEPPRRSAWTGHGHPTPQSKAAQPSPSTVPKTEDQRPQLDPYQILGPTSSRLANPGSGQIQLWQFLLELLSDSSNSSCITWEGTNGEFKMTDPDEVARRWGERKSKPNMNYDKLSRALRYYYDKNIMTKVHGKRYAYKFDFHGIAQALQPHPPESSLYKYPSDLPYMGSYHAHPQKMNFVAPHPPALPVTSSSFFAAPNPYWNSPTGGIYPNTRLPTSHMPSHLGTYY
# Summary of the method: as §1
# [5] = target: ELF1 (Homo sapiens, UniProt P32519 1-619); settings: protein: recombinant; tags: N-terminal GST; dsDNA, one strand shown
# Sequence of ELF1 (P32519 whole entry): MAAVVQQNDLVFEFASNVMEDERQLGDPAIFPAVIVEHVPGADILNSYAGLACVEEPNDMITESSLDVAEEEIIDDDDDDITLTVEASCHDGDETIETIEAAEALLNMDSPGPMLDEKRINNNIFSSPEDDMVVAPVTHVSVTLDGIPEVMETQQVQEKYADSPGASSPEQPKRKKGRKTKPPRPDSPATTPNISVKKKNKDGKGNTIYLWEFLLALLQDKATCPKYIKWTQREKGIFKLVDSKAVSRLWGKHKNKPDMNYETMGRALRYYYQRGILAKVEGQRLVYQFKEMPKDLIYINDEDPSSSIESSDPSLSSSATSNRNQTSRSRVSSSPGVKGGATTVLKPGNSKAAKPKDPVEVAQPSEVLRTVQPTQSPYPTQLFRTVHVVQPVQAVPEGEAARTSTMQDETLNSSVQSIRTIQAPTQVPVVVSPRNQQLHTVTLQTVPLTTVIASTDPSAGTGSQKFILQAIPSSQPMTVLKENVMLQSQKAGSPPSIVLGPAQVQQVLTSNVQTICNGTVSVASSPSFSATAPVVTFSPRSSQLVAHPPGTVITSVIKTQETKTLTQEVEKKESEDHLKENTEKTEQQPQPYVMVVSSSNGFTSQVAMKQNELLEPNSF
# Summary of the method: as §1
# [6] = target: T5, EHF (Homo sapiens, UniProt Q9NZC4 1-300); settings: protein: recombinant; tags: N-terminal GST; dsDNA, one strand shown
# T5 sequence: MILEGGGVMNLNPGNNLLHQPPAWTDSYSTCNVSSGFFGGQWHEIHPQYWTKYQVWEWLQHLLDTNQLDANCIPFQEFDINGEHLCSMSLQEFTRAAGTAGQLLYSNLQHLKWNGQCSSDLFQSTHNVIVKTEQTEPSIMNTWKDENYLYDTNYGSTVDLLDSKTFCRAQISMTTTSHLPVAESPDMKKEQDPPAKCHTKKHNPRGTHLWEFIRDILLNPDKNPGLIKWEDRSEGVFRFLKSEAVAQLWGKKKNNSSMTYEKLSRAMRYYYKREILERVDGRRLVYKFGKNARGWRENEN
# Summary of the method: as §1
# [7] = target: SPI1 (Homo sapiens, UniProt P17947 1-270); settings: protein: recombinant; tags: N-terminal GST; dsDNA, one strand shown
# Summary of the method: as §1
# [8] = target: SPIB (Homo sapiens, UniProt Q01892 1-262); settings: protein: recombinant; tags: N-terminal GST; dsDNA, one strand shown
# Sequence of SPIB (Q01892 whole entry): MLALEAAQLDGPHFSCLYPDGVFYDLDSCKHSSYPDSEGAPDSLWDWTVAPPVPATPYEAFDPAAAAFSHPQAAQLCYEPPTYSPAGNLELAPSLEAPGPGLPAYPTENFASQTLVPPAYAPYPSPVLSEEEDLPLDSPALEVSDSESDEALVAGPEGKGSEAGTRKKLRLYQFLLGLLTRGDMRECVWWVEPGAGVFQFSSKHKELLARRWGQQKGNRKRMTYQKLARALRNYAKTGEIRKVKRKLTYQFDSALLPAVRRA
# Summary of the method: as §1
# [9] = target: T6, ELK3 (Homo sapiens, UniProt P41970 1-407); settings: protein: recombinant; tags: N-terminal GST; dsDNA, one strand shown
# T6 sequence: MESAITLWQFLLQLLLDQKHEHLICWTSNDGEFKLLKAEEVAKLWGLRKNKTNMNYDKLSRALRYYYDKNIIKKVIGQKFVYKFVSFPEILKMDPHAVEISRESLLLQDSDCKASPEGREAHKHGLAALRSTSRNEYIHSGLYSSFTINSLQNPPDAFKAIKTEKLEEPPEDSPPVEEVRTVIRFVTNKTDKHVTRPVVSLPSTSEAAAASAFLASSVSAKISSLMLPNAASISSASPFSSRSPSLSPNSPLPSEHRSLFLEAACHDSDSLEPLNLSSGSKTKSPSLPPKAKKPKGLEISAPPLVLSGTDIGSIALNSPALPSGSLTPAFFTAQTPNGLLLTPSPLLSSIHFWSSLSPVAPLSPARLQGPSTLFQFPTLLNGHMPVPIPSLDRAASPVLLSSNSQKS
# Summary of the method: as §1
# [10] = target: T7, FEV (Homo sapiens, UniProt Q99581 1-238); settings: protein: recombinant; tags: N-terminal GST; dsDNA, one strand shown
# T7 sequence: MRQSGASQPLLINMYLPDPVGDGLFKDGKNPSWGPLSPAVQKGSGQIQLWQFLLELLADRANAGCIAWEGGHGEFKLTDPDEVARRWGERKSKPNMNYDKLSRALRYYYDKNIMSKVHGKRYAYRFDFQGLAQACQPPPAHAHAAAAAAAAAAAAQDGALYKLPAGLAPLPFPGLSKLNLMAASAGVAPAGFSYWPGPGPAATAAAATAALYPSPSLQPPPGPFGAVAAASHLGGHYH
# Summary of the method: as §1
# [11] = target: ETV5 (Homo sapiens, UniProt P41161 1-510); settings: protein: recombinant; tags: N-terminal GST; dsDNA, one strand shown
# Sequence of ETV5 (P41161 whole entry): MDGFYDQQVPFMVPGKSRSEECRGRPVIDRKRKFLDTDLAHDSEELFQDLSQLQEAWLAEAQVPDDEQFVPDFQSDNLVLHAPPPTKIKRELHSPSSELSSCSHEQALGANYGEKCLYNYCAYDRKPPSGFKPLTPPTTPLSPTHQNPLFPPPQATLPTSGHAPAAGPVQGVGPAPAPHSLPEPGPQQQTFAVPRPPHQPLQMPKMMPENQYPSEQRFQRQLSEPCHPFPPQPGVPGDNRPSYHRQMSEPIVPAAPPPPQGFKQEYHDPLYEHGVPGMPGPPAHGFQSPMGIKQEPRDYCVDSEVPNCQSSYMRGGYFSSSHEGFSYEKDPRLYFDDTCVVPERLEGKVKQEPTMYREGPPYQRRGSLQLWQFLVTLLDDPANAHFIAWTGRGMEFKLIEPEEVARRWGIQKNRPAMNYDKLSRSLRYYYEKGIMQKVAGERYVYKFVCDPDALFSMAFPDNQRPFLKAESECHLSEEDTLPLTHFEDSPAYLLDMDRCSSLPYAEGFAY
# Summary of the method: as §1
# [12] = target: HSF1 (Homo sapiens, UniProt Q00613 1-529); settings: protein: recombinant; tags: N-terminal GST; chain copies: 3; dsDNA, one strand shown
# Sequence of HSF1 (Q00613 whole entry): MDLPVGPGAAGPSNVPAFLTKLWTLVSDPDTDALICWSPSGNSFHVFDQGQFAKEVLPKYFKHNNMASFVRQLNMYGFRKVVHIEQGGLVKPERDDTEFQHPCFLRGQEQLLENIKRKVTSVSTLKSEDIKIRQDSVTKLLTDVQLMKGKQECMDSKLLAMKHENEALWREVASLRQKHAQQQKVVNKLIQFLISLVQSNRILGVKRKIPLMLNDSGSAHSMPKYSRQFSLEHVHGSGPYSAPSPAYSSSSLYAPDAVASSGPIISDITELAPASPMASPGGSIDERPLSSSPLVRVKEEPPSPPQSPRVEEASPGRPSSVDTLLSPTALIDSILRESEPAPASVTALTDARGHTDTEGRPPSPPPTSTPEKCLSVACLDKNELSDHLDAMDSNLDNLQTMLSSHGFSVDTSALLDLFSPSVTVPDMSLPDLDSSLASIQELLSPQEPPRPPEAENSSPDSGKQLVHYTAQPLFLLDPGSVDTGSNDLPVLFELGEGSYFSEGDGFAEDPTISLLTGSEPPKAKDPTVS
# Summary of the method: as §1
# [13] = target: T8, SPIC (Homo sapiens, UniProt Q8N5J4 1-248); settings: protein: recombinant; tags: N-terminal GST; dsDNA, one strand shown
# T8 sequence: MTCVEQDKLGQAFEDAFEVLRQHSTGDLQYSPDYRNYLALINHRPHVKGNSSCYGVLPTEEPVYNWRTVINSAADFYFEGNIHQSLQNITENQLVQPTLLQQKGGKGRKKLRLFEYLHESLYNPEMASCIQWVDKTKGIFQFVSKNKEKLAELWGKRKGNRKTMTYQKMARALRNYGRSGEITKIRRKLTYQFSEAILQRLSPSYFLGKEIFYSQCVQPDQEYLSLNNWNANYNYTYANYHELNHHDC
# Summary of the method: as §1
# [14] = target: ELF4 (Homo sapiens, UniProt Q99607 1-663); settings: protein: recombinant; tags: N-terminal GST; dsDNA, one strand shown
# Sequence of ELF4 (Q99607 whole entry): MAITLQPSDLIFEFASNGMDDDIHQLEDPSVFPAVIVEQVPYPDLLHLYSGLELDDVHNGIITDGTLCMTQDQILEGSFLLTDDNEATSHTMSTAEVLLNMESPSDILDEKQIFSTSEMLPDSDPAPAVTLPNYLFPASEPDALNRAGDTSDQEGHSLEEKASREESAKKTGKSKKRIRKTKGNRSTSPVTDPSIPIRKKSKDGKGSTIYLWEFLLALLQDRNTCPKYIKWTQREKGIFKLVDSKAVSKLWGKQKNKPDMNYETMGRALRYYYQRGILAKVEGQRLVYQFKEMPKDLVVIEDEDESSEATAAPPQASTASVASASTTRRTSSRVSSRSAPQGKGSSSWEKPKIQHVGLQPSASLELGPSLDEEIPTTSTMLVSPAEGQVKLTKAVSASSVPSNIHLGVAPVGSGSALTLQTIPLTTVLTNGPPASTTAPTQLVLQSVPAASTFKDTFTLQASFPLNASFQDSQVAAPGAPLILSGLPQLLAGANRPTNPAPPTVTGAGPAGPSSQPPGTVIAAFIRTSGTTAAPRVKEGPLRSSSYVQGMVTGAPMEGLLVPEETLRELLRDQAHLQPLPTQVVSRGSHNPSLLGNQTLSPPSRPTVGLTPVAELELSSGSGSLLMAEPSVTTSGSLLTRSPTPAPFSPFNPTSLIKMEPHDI
# Summary of the method: as §1
# [15] = target: T9, ELK4 (Homo sapiens, UniProt P28324-2 1-405); settings: protein: recombinant; tags: N-terminal GST; dsDNA, one strand shown
# T9 sequence: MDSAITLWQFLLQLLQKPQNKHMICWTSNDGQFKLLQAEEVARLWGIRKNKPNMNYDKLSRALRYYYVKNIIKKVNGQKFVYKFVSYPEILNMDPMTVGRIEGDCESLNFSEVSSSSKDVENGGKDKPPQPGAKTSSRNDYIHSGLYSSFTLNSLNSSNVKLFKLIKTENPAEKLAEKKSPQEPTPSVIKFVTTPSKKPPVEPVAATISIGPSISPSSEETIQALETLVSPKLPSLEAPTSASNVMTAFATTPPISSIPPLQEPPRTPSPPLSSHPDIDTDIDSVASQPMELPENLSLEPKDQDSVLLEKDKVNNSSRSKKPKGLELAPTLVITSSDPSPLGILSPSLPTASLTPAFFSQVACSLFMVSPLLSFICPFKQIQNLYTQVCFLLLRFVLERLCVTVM
# Summary of the method: as §1
# [16] = target: T10, ETV2 (Homo sapiens, UniProt O00321 1-342); settings: protein: recombinant; tags: N-terminal GST; dsDNA, one strand shown
# T10 sequence: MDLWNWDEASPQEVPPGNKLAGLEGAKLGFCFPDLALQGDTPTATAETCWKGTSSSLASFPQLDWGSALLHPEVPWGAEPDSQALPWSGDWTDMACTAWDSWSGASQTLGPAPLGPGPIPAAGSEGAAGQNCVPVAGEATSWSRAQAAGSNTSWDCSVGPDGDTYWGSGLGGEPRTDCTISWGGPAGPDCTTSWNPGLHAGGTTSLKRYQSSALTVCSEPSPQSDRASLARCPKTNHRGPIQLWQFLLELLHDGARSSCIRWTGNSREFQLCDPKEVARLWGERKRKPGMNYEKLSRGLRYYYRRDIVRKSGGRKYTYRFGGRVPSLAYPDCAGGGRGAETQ
# Summary of the method: as §1
# [17] = target: T11, ELF3 (Homo sapiens, UniProt P78545 1-371); settings: protein: recombinant; tags: N-terminal GST; dsDNA, one strand shown
# T11 sequence: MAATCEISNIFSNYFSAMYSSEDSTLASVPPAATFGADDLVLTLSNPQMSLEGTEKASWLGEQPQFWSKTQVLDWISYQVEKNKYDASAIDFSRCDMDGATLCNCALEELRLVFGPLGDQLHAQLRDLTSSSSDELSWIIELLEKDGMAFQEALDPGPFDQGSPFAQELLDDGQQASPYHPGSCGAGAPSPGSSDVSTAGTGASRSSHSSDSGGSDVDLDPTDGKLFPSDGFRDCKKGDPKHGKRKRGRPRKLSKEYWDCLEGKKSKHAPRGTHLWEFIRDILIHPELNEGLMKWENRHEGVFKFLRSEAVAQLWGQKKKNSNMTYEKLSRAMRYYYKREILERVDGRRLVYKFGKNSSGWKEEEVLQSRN
# Summary of the method: as §1
# [18] = target: CRX (Homo sapiens, UniProt O43186 1-299); settings: protein: recombinant; tags: N-terminal GST; dsDNA, one strand shown
# Sequence of CRX (O43186 whole entry): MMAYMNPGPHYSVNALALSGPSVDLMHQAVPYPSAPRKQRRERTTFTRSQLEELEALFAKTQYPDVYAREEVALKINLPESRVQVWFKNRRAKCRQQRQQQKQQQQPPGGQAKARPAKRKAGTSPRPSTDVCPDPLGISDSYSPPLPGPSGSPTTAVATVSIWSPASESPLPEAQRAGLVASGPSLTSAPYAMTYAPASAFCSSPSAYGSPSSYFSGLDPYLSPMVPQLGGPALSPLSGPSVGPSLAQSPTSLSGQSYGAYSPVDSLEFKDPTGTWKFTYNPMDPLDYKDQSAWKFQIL
# Summary of the method: as §1
# [19] = target: ETV1 (Homo sapiens, UniProt P50549 1-477); settings: protein: recombinant; tags: N-terminal GST; dsDNA, one strand shown
# Sequence of ETV1 (P50549 whole entry): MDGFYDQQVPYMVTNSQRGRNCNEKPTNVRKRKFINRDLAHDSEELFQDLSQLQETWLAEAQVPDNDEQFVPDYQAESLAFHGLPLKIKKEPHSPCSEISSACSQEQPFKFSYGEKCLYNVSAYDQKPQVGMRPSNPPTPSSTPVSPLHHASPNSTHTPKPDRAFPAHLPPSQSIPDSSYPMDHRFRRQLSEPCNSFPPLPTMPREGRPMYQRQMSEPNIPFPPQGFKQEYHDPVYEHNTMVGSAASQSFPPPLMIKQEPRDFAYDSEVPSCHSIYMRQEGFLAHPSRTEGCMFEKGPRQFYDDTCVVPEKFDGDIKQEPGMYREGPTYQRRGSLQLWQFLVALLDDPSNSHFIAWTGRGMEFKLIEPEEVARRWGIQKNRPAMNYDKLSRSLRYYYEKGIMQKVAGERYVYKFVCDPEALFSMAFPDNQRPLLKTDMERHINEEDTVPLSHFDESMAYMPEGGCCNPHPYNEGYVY
# Summary of the method: as §1
sequence,measurement,setting,value
GCTGTA,binding signal,[1],"1.02 fold enrichment (6-mer frequency, TF over GST control)"
same,binding signal,[2],"1.04 fold enrichment (6-mer frequency, TF over GST control)"
same,binding signal,[3],"1.15 fold enrichment (6-mer frequency, TF over GST control)"
same,binding signal,[4],"1.08 fold enrichment (6-mer frequency, TF over GST control)"
same,binding signal,[5],"1.21 fold enrichment (6-mer frequency, TF over GST control)"
same,binding signal,[6],"1.1 fold enrichment (6-mer frequency, TF over GST control)"
same,binding signal,[7],"1.04 fold enrichment (6-mer frequency, TF over GST control)"
same,binding signal,[8],"1.04 fold enrichment (6-mer frequency, TF over GST control)"
same,binding signal,[9],"1.14 fold enrichment (6-mer frequency, TF over GST control)"
same,binding signal,[10],"1.15 fold enrichment (6-mer frequency, TF over GST control)"
same,binding signal,[11],"1.06 fold enrichment (6-mer frequency, TF over GST control)"
same,binding signal,[12],"1 fold enrichment (6-mer frequency, TF over GST control)"
same,binding signal,[13],"1.36 fold enrichment (6-mer frequency, TF over GST control)"
same,binding signal,[14],"1.08 fold enrichment (6-mer frequency, TF over GST control)"
same,binding signal,[15],"1.09 fold enrichment (6-mer frequency, TF over GST control)"
same,binding signal,[16],"1.08 fold enrichment (6-mer frequency, TF over GST control)"
same,binding signal,[17],"1.07 fold enrichment (6-mer frequency, TF over GST control)"
same,binding signal,[18],"1.02 fold enrichment (6-mer frequency, TF over GST control)"
same,binding signal,[19],"1.06 fold enrichment (6-mer frequency, TF over GST control)"
